Assay results from PubChem BioAssay.
Calls of active or inactive are those of the source.

What was measured:
[1] = test system: Plasmodium falciparum Sir2 (PF13_0152, Sir2A); assay: pfSir2 binders on small-molecule microarrays, primary screen, biochemical, small-molecule microarray, 635 nm fluorescence (AID 1098); conditions: small-molecule microarray binding, fluorescence 635 nm; higher = more signal;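 further: score merges spot fluorescence intensity with its signal-to-noise ratio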
[2] = small-molecule microarray binders of probe aDKK1, primary screen, biochemical, biotinylated probe, 635/667 nm fluorescence (AID 1099); conditions: higher = more signal;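 further: score merges 667nm spot fluorescence with signal to noise across triplicate slides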
[3] = small-molecule microarray binders of probe aCHRDL2, primary screen, biochemical, biotinylated probe, 635/667 nm fluorescence (AID 1100); conditions: higher = more signal
[4] = splicing luciferase reporter signal modulators, primary screen, spliceosome inhibition project, cell-based, HEK293, splice +/- reporter (AID 1101); conditions: luminescence, 24 h, higher = more signal, called active from +8 up or from −8 down;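 further: HEK293 cells carrying a splicing-competent luciferase reporter gene; test concentration not given here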
[5] = target: Fibroblast growth factor 10 (Homo sapiens) (UniProt O15520); assay: FGF10 binders on small-molecule microarrays, primary screen, biochemical, small-molecule microarray, 635 nm fluorescence (AID 1102); conditions: FGF10 binding, fluorescence 635 nm, higher = more signal
Sequence of Fibroblast growth factor 10 (Homo sapiens) (O15520 whole entry, looked up): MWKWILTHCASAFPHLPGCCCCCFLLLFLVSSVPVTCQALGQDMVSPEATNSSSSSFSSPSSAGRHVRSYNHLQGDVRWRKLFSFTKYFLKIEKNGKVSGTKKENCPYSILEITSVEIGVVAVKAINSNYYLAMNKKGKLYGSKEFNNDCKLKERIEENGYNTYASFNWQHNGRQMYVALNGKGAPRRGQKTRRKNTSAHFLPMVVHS

[6] = test system: glycogen synthase kinase-3 (GSK3A per assay name; protocol says GSK3B); assay: GSK3 binders on small-molecule microarrays, primary screen, biochemical, small-molecule microarray, 635 nm fluorescence, GSK3A (AID 1103); conditions: small-molecule microarray binding, fluorescence 635 nm; higher = more signal; further: the record names both GSK3A and GSK3B
[7] = target: Epidermal growth factor receptor (Homo sapiens) (UniProt P00533); assay: EGFR binders on small-molecule microarrays, primary screen, biochemical, small-molecule microarray, 635 nm fluorescence (AID 1104); conditions: EGFR binding, higher = more signal;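 further: score merges 667 nm emission intensity with spot signal to noise over triplicate slides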
Sequence of Epidermal growth factor receptor (Homo sapiens) (P00533 whole entry, looked up): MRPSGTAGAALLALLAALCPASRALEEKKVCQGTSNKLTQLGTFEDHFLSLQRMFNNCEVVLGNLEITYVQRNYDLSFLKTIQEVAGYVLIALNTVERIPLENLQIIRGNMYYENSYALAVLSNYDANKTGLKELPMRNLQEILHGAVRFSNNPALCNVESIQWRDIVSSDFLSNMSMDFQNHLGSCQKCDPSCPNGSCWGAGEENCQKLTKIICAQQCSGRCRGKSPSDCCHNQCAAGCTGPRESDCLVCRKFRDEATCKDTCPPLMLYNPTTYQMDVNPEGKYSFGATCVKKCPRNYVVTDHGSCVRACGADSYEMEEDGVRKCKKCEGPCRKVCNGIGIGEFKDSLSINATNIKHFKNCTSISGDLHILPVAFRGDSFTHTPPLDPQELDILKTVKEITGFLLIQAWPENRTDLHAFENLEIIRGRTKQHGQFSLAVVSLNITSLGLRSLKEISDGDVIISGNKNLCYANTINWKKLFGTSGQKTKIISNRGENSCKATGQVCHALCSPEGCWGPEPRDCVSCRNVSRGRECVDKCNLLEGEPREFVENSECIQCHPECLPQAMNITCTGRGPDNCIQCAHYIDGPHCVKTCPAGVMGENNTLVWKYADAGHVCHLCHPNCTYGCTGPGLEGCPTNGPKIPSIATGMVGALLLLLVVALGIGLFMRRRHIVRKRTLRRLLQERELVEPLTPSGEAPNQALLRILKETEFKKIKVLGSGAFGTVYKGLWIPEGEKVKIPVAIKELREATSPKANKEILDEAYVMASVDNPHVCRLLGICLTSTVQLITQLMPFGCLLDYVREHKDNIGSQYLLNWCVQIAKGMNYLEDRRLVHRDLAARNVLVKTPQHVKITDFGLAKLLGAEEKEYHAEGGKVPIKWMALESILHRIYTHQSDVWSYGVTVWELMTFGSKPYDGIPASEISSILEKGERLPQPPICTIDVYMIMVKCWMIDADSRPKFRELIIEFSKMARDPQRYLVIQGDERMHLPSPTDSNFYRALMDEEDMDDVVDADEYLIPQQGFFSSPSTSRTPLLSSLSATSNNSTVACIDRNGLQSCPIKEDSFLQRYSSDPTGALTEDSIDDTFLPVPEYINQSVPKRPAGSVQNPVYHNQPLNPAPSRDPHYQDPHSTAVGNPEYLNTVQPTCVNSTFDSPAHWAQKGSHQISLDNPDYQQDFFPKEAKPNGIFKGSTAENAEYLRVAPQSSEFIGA

[8] = target: Follistatin-related protein 3 (Homo sapiens) (UniProt O95633); assay: FSTL3 binders on small-molecule microarrays, primary screen, biochemical, small-molecule microarray, 635 nm fluorescence (AID 1105); conditions: FSTL3 binding, higher = more signal;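 further: score merges emission near 667 nm and signal to noise per printed spot across three slides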
Sequence of Follistatin-related protein 3 (Homo sapiens) (O95633 whole entry, looked up): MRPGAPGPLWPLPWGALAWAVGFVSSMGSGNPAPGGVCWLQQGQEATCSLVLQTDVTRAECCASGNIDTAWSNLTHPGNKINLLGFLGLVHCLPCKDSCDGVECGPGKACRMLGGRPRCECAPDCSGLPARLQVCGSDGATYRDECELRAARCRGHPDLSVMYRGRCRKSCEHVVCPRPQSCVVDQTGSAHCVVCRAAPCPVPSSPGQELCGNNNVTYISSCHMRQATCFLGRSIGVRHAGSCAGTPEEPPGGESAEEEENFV

[9] = target: Dickkopf-related protein 1 (Homo sapiens) (UniProt O94907); assay: DKK1 binders on small-molecule microarrays, primary screen, biochemical, small-molecule microarray, 635 nm fluorescence scan (AID 1106); conditions: DKK1 binding, higher = more signal;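 further: score merges emission near 667 nm with signal to noise over three replicate slides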
Sequence of Dickkopf-related protein 1 (Homo sapiens) (O94907 whole entry, looked up): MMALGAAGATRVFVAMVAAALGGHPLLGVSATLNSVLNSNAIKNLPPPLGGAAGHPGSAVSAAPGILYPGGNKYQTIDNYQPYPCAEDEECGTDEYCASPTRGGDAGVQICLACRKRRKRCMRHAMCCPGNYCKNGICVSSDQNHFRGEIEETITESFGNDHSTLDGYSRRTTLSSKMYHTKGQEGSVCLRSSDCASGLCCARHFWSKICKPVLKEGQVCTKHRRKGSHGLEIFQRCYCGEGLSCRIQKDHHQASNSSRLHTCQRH

[10] = test system: Inhibin beta A chain (activin A); assay: INHBA (activin A) binders on microarrays, primary screen, biochemical, small-molecule microarray, 635 nm fluorescence scan (AID 1107); conditions: small-molecule microarray binding, higher = more signal;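 further: mouse activin A protein probed at 4.33 µg/mL on printed slides; score merges bound-protein fluorescence near 667 nm with spot signal-to-noise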
[11] = test system: Human papillomavirus type 1a protein E7 (residues 44-93); assay: HPV1a E7 fragment binders on microarrays, primary screen, biochemical, small-molecule microarray, residues 44-93, 635 nm fluorescence (AID 1108); conditions: small-molecule microarray binding, fluorescence 635 nm; higher = more signal;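 further: E7 fragment applied at 1 µg/mL in TBST for 1 h at 4 C; score combines spot fluorescence with its signal to noise ratio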
[12] = modulators of HCV replicon luciferase signal, primary screen, HCV replication inhibitor project, Huh7 cells, luciferase reporter (AID 1109); conditions: 48 h, higher = more signal;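 further: huh7 hepatoma cells harbouring a luciferase neomycin HCV replicon reporter; luciferase luminescence as measure of HCV replicon replication; test concentration not given here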
[13] = target: Left-right determination factor 2 (Homo sapiens) (UniProt O00292); assay: LEFTY2 binders on small-molecule microarrays, primary screen, biochemical, small-molecule microarray, 635 nm fluorescence scan (AID 1110); conditions: LEFTY2 binding, higher = more signal
Sequence of Left-right determination factor 2 (Homo sapiens) (O00292 whole entry, looked up): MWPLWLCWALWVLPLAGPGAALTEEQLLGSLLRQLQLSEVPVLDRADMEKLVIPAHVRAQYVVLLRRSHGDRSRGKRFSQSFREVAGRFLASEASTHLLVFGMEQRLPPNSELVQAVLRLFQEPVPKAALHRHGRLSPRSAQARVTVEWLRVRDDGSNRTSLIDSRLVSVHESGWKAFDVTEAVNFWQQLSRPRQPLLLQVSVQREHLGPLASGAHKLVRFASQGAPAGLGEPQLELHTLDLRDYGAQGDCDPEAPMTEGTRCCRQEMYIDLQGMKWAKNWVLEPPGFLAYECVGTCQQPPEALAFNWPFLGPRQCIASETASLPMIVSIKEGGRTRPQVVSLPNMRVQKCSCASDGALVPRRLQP

[14] = target: Calmodulin-1 (Homo sapiens) (UniProt P0DP23); assay: CALM1 binders on microarrays, EGTA buffer, profiling panel, biochemical, small-molecule microarray, Cy5-labelled CALM1 (AID 1111); conditions: Cy5-CALM1 binding fluorescence, higher = more signal;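 further: labelled calmodulin applied in Tris saline Tween buffer holding calcium plus EGTA and DTT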
[15] = target: Calmodulin-1 (Homo sapiens) (UniProt P0DP23); assay: calcium-bound CALM1 binders on microarrays, profiling panel, artefact control for SMM control-protein annotation, biochemical, small-molecule microarray, Cy5-labelled CALM1, plus calcium (AID 1112); conditions: Cy5-CALM1 binding fluorescence, higher = more signal;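 further: score merges spot fluorescence with signal to noise from triplicate slides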
[16] = small-molecule microarray binders of probe aWnt5a, primary screen, biochemical, biotinylated probe, 635/667 nm fluorescence (AID 1113); conditions: higher = more signal;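 further: score merges 667 nm fluorescence intensity with signal-to-noise per printed feature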
[17] = small-molecule microarray binders of probe aShh, primary screen, biochemical, biotinylated probe, 635/667 nm fluorescence (AID 1114); conditions: higher = more signal;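 further: probe is biotin-labelled aShh protein from a stem cell growth factor screen; measures binding of labelled protein to compounds printed on the slide; score merges feature fluorescence at 667 nm with signal-to-noise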
[18] = small-molecule microarray binders of probe aNog, primary screen, biochemical, biotinylated probe, 635/667 nm fluorescence (AID 1115); conditions: higher = more signal;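 further: probe is biotinylated aNog protein used at 0.15 µg/mL for 1 h at 4 C; z-score combines 667 nm fluorescence of each spot with its signal to noise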
[19] = target: Torsin-1A-interacting protein 1 (Homo sapiens) (UniProt Q5JTV8); assay: LAP1 binders from COS7 cell lysate, primary screen, small-molecule microarray, 635/667 nm fluorescence (AID 1116); conditions: COS7-hLAP1 lysate binding, 635 nm fluorescence, higher = more signal
Sequence of Torsin-1A-interacting protein 1 (Homo sapiens) (Q5JTV8 whole entry, looked up): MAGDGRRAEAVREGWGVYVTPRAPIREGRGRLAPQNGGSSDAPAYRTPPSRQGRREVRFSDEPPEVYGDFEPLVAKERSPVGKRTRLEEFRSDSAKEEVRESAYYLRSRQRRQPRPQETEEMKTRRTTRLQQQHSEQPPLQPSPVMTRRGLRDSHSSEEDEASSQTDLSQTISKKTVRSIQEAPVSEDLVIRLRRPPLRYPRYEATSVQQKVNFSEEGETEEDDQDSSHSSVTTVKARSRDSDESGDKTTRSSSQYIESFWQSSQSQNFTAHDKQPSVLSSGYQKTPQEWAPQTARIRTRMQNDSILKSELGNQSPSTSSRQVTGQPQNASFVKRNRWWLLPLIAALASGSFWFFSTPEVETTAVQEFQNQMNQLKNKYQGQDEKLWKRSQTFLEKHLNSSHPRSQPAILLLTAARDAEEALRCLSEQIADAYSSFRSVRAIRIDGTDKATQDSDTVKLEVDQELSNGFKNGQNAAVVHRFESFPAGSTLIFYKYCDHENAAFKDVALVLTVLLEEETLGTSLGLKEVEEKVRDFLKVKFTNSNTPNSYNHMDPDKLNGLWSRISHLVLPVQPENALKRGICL

[20] = target: Alpha-bungarotoxin (Bungarus multicinctus) (UniProt P60615); assay: alpha-bungarotoxin binders on microarray, profiling panel, artefact control for SMM control protein annotation, biochemical, small-molecule microarray, Alexa647 label, 635/667 nm fluorescence (AID 1117); conditions: alpha-BTX-A647 binding fluorescence, higher = more signal
Sequence of Alpha-bungarotoxin (Bungarus multicinctus) (P60615 whole entry, looked up): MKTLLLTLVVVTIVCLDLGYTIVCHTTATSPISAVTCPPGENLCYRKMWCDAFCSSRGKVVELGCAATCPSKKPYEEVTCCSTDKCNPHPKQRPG

Structure (SMILES)	composite z-score [1]	composite z-score [2]	composite z-score [3]	z-score [4]	composite z-score [5]	composite z-score [6]	composite z-score [7]	composite z-score [8]	composite z-score [9]	composite z-score [10]	composite z-score [11]	z-score [12]	composite z-score [13]	composite z-score [14]	composite z-score [15]	composite z-score [16]	composite z-score [17]	composite z-score [18]	composite z-score [19]	composite z-score [20]
Cc1ccc(F)cc1S(=O)(=O)N[C@@H]1CCN(Cc2ccc(-c3ccccc3)cc2)C1	0.293	-0.188	-0.318	1.18 (inactive)	0.927	0.205	0.156	0.239	0.138	0.42	0.504	-4.36	0.473	-0.452	-0.578	-0.129	-0.0011	-0.316	0.668	0.116
CC1CC/C=C\[C@H]2OC34C=CCN(Cc5ccccc5)C(=O)[C@H]3N(CCCCCO)C(=O)[C@@H]4C2C(=O)O1 (stereo not given in full)	-0.0545	-0.425	0.144	0.537 (inactive)	-0.423	-1.42	-0.713	-1.19	-0.892	-0.0407	-0.853	0.28	-0.918	-0.457	0.163	-0.0981	-0.345	-0.0704	1.04	1.39
COCCCNC(=O)[C@@]1(C)c2ccccc2C(=O)N(Cc2cc(C(F)(F)F)cc(C(F)(F)F)c2)[C@H]1c1ccc(CO)cc1	1.48	-0.0291	0.945	0.803 (inactive)	-0.607	-0.514	-1.24	-0.875	-1.62	-0.754	1.32	0.261	-1.8	0.0356	0.378	-0.154	-0.0626	0.583	-0.235	1.41
[N-]=[N+]=NCc1ccccc1C[C@@]1(C(=O)N2CCOCC2)N=C(c2ccc(OCCCO)cc2)O[C@@H]1c1ccccc1CN=[N+]=[N-]	1.63	1.22	1.37	-0.429 (inactive)	1.46	0.965	0.422	0.656	-0.0757	0.811	-0.422	-2.43	-0.269	2.2	1.06	0.324	0.167	-0.434	1.27	2.21
CN(C)CCCCCCNC(=O)[C@H]1C[C@H]2C(=O)N[C@@H](CCCCN)C(=O)N2[C@H]1c1ccc(O)cc1	2.14	2.83	1.71	0.509 (inactive)	1.29	1.48	1.6	1.65	2.15	1.45	1.48	-0.181	1.56	2.01	1.14	0.914	2.1	3.38	4.52	2.42
C=CCOC(=O)[C@@H]1[C@H]2C(=O)O[C@H](c3ccccc3)[C@H](c3ccccc3)N2[C@H](c2ccc(OCCOC(=O)[C@@H]3C[C@@H]4C(=O)NCC(=O)N4[C@@H]3c3cccc(OCCO)c3)cc2)[C@@]12C(=O)Nc1ccc(I)cc12	1.05	0.0651	-0.162	-0.798 (inactive)	1.29	1.16	1.12	1.1	0.866	0.884	1.43	-1.54	0.949	0.689	-0.0508	-0.0735	-0.043	1.07	-1.86	1.75
O=C/C=C/c1ccc(Cl)cc1	-0.34	-0.235	0.0073	-1.05 (inactive)	-0.513	-0.966	-0.301	0.0697	0.0956	0.934	-1.74	-0.482	0.163	-0.925	-0.0367	-0.0846	-0.147	-0.426	-0.381	0.0933
O=C1OCC=C[C@H]2OC34C=CCN(c5ccc(Cl)cc5)C(=O)[C@H]3N(CCCCCCO)C(=O)[C@@H]4[C@@H]12 (stereo not given in full)	2.08	0.0526	0.731	-0.313 (inactive)	-1.17	-0.799	-1.78	-1.58	-1.22	-0.087	-0.851	-0.493	-1.21	-0.123	0.174	-0.128	0.0062	0.46	-0.143	-1.34
COC(=O)[C@@]1(Cc2ccc(OC)cc2)[C@H]2c3cc(C(=O)N4CCCC4)n(Cc4ccccn4)c3C[C@H]2CN1C(=O)c1ccccc1	0.987	1.33	1.3	-3.17 (inactive)	0.928	1.2	-0.0442	0.182	-0.899	0.673	1.48	-1.52	-0.662	1.42	0.816	0.202	-0.0069	2.04	1.07	0.65
Cc1ccc(S[C@]2(C(=O)NCC(C)C)CC(=O)N(Cc3ccccc3Cl)[C@@H]2c2ccc(CO)cc2)cc1	-0.248	0.254	0.94	0.35 (inactive)	-0.756	-1.15	-1	-2.05	-1.77	-0.544	-0.411	-1.73	-1.46	-0.476	-0.115	-0.228	-0.181	-0.618	-1.08	0.86
CCCCC=C[C@@H](NC(=O)c1ccc(C(=O)OC)cc1)c1ccccc1	0.741	-0.095	0.613	-3.67 (inactive)	0.335	0.804	0.239	0.279	0.393	0.629	1.1	-1.36	0.107	0.168	-0.128	-0.15	0.0711	0.122	0.0279	0.926
